# Inconclusive results are not listed. A call without a number means that no potency is given here. Active and inactive are the calls of the source. Calls come from the whole dose curve; as a rule, active = well fitted cell-killing curve with a large enough effect in the repeat runs; inconclusive = weak or mixed curves, or effect the other way; inactive = no such curve, though single readings can be large or run the other way.
# Test: qHTS assay for small molecule activators of the heat shock response signaling pathway - cell viability counter screen (AID 743209); note: nearly all actives have a fitted effect of over 50% in size
# Details: HSE-bla HeLa viability, CellTiter-Glo luminescence, 5 h; series mostly up to 62.6 µM
# Source text: U.S. Tox21 Program National Center for Advancing Translational Sciences [NCATS] NIH Chemical Genomics Center [NCGC] U.S. Environmental Protection Agency [EPA] National Institutes of Environmental Health Sciences [NIEHS] National Toxicology Program [NTP] U.S. Food and Drug Administration [FDA] Tox21 Assay Overview: Various chemicals, environmental and physiological stress conditions may lead to the activation of heat shock response/ unfolded protein response (HSR/UPR). There are three heat shock transcription factors (HSFs) (HSF-1, -2, and -4) mediating transcriptional regulation of the human HSR. To identify the compounds that activate HSR signaling, HSE-bla HeLa cell line (Invitrogen, Carlsbad, CA, USA) containing a beta-lactamase reporter gene under the control of the heat shock response elements was used to screen Tox21 10K compound library. The cytotoxicity of the Tox21 compound library against the HSE-bla HeLa cell line was tested in parallel by measuring the cell viability using CellTiter-Glo assay (Promega, Madison, WI) in the same wells.
# Tox21 Assay Protocol Summary: The CellSensor HSE-bla HeLa cells (Invitrogen, Carlsbad, CA, USA) were dispensed at 1500 cells/6uL/well into 1536-well black wall/clear bottom plates using a Multidrop combi (Thermo Fisher Scientific, Waltham, MA) dispenser. After the assay plates were incubated at 37 C and 5% CO2 overnight, 23 nL of compounds dissolved in DMSO, positive controls or DMSO only was transferred to the assay plate by a Pintool station (Kalypsys, San Diego, CA). The plates were incubated at 37 C for 5 h. After 1 uL of LiveBLAzerTM B/G FRET substrate was added using a Flying Reagent Dispenser (FRD, Beckman Coulter, Indianapolis, IN, USA), the plates were incubated at room temperature for 2.5 h, and fluorescence intensity was measured by an Envision plate reader (PerkinElmer, Shelton, CT). For cell viability readout that measures cytotoxicity, 3 ul/well of CellTiter-Glo reagent was added into the assay plates using a FRD. After 30 min incubation at room temperature, the luminescence intensity in the plates was measured using a ViewLux (PerkinElmer) plate reader.
row,Compound,Potency
1,C[C@@H]1C[C@H]2[C@@H]3CCC4=CC(=O)C=C[C@]4(C)[C@@]3(F)[C@@H](O)C[C@]2(C)[C@@]1(O)C(=O)CO,inactive
2,O=C(CCCCCCCCC#CI)Oc1ccccc1,inactive
3,Cc1oc(C)c(C(=O)Nc2ccccc2)c1C,inactive
4,OCCSc1ccccc1,inactive
5,NC(=O)N(O)[C@@H]1COc2cc(OCc3ccccc3)ccc21,inactive
6,CCC(=O)OC/C=C/c1ccccc1,inactive
7,CC(=N\O)/C(C)=N/O,inactive
8,C[C@@H]1C[C@H]2[C@@H]3CCC4=CC(=O)C=C[C@]4(C)[C@@]3(F)[C@@H](O)C[C@]2(C)[C@H]1C(=O)CO,inactive
9,Nc1c(I)cc(I)c(C(=O)N(CCC(=O)O)c2ccccc2)c1I,inactive
10,CC(=O)Oc1ccc2c(c1)CC[C@@H]1[C@@H]2CC[C@]2(C)[C@@H](O)CC[C@@H]12,inactive
11,C/C=C(\C)C(=O)OCCC(C)CCC=C(C)C (stereo not given),inactive
12,O=S1OCCO1,inactive
13,O=C(O)C(Cc1cc(I)c(O)c(I)c1)c1ccccc1 (stereo not given),inactive
14,c1ccc(COCc2ccccc2)cc1,inactive
15,O=C(Nc1ccccc1)Nc1ccccc1,inactive
16,CC#N,inactive
17,O=c1[nH]c2ccc(S(=O)CCN3CCC(Cc4ccc(F)cc4)CC3)cc2o1 (stereo not given),inactive
18,COc1cc2c(N3CCN(C(=O)Nc4ccc(OC(C)C)cc4)CC3)ncnc2cc1OCCCN1CCCCC1,inactive
19,C=CC(=C)CCCC(C)(C)OC(C)=O,inactive
20,CC(C)(C)CC(C)(C)c1ccc(OCCO)cc1,inactive

row,Compound,Potency
1,CC(CCc1ccc2c(c1)OCO2)NN (stereo not given),inactive
2,Cc1cc(OI)c(C(C)C)cc1-c1cc(C(C)C)c(OI)cc1C,inactive
3,COCC(O)CO (stereo not given),inactive
4,CC(C)C(=O)O,inactive
5,NC(=O)N(O)[C@@H]1C=C[C@H](Oc2cccc(Oc3ccc(F)cc3)c2)C1,inactive
6,CC(=O)CC(c1ccc([N+](=O)[O-])cc1)c1c(O)c2ccccc2oc1=O (stereo not given),inactive
7,CC(=O)Nc1ccc(N)cc1,inactive
8,COC(=O)c1cc(S(N)(=O)=O)ccc1OC,inactive
9,Cc1cc(O)c(C(C)C)cc1Cl,inactive
10,O=C(OCCOCCO)c1ccccc1Nc1cccc(C(F)(F)F)c1,inactive
11,CCCCCCOC(=O)C(C)C,inactive
12,Fc1ccccc1[C@@H](F)COC1CCC(Nc2ncnc3[nH]ncc23)CC1 (stereo not given in full),inactive
13,CO[C@H]1C=CO[C@@]2(C)Oc3c(C)c(O)c4c(O)c(c5c(c4c3C2=O)=NC2(CCN(CC(C)C)CC2)N=5)NC(=O)/C(C)=C\C=C/[C@H](C)[C@H](O)[C@@H](C)[C@@H](O)[C@@H](C)[C@H](OC(C)=O)[C@@H]1C,inactive
14,COc1cc2ncnc(Nc3ccc(F)c(Cl)c3)c2cc1OCCCN1CCOCC1,inactive
15,c1cc[c]([Bi]([c]2ccccc2)[c]2ccccc2)cc1,inactive
16,Nc1ccc(C(=O)OCCCOC(=O)c2ccc(N)cc2)cc1,inactive
17,O=S(=O)(c1ccccc1)c1ccc(Cl)cc1,inactive
18,O=C(C(=O)c1ccccc1)c1ccccc1,inactive
19,CC(C)CCCCCCOC(=O)CCCCC(=O)OCCCCCCC(C)C,inactive
20,CC(C)OCC1CO1 (stereo not given),inactive
